# D1 agonist = activates the human D1 dopamine receptor. hit rate 1% among 360,000. HEK293 T-REx D1 cells, calcium flux, agonist mode. activation, % at 2 µM; note: 0% is about no effect
# Target sequence (P21728 whole entry, looked up): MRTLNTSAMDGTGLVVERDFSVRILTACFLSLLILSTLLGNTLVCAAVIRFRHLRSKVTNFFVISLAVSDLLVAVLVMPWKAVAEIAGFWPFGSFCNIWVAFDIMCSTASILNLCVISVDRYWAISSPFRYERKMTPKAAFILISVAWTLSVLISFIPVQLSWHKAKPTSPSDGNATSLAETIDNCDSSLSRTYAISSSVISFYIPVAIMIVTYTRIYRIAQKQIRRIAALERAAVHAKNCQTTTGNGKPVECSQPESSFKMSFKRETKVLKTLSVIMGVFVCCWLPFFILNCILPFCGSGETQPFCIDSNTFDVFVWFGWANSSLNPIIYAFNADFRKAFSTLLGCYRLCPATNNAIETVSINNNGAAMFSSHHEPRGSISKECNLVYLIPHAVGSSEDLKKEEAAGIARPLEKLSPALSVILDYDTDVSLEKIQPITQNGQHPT
#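 Agonism was scored from calcium flux recorded over 180 s (1 read/s) after pintool compound addition, following a 10-cycle baseline. Cells were inducible force-coupled HEK293 TREx D1, plated overnight at 30 C and loaded with no-wash calcium dye.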
# D1 PAM = enhances dopamine response at the human D1 receptor. hit rate 0.036% among 360,000. AID 504651. potentiation, % at 10 µM. HEK293 TREx D1 cells, calcium flux, dopamine EC20 potentiation. P21728; in the data active = potentiation above about 30%; note: 0% is about no effect
# Epigenetic reg = derepresses silenced GFP reporter in murine cells | hit rate 0.2% among 280,000 | Potency, µM (highest dose often 53.9 µM), without a hit: top-dose GFP activation, most hits filed as activators | murine LDR cells, GFP reporter derepression, 30 h; active = well fitted activation curve with a large enough effect; inconclusive = small, poorly fitted or top-dose-only effect; note: potency is the fitted concentration of half-maximal effect; % of control where 0% means no effect; nearly all actives have a fitted effect of over 60% in size
#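 In this reporter-derepression format, murine cells bearing a silenced integrated CMV-GFP locus incubate with test compound (30 h, 37 C), then are washed and imaged; fluorescent objects of 20–120 um count as induced cells.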
# TRHR agonist = activates the human TRH receptor. P34981. TRHR cells, calcium flux fluo-8, FDSS agonist mode. activation, % at 2 µM. hit rate 0.18% among 360,000. AID 493084; note: 0% is about no effect
#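 Read-out: compound-evoked intracellular calcium rise in TRHR cells, fluo-8 dye, kinetic FDSS fluorescence at 1 s/cycle following a 10-cycle baseline. Cells cultured overnight before dye loading (30 min–1.5 h, RT).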
# TRHR enhancer = TRH receptor (human) allosteric enhancement; P34981; TRHR cells, fluo-8 calcium fluorescence, EC20 TRH enhancement; enhancement, % at 2 µM; hit rate 0.66% among 360,000; in the data active = enhancement above about 30%; note: 0% is about no effect
#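 TRHR-expressing cells loaded with fluo-8 calcium dye were read kinetically (ex 480/em 530) during compound addition, then stimulated with an EC20 of TRH (10 nM final). Enhancement of the Gq-mediated intracellular calcium response was scored.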
# D1 antag = human D1 dopamine receptor antagonism; P21728; HEK293 TREx D1 cells, calcium flux, dopamine EC80; stronger effect = lower value; activity change, negative = inhibition, % at 10 µM; hit rate 3.2% among 360,000; AID 504652; in the data active = activity change below about -30%; note: % is set by controls: 0 for no effect and ±100 for the full control effect
#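 Calcium flux readout: force-coupled, inducible Hek293 Trex D1 line, cells induced overnight at 30 C with tetracycline, dye-loaded 30–90 min at RT. Antagonism scored against EC80 dopamine challenge given 180 s after compound.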
# * hit, by the source's call; ? = inconclusive; . = not tested or not shown; [ ] = dose if it differs, or a comment. Compounds with a hit are over-represented: about 4.6% of the library has one in this group of screens. Cut-off read from the data, not from the text of the source, unless noted: active = activation above about 30%; inactive = the rest.
SMILES,D1 agonist,D1 PAM,Epigenetic reg,TRHR agonist,TRHR enhancer,D1 antag
O=C(O)CCN1C(=O)/C(=C/c2ccc(-c3nc4ccccc4s3)o2)SC1=S,28.5,4.9,-1.1%,1.2,6.5,98.1
COc1ccc(C2=Nn3c(nnc3-c3ccccc3)SC2)cc1OC,1.3,1.2,-5.4%,-0.9,13.8,3.4
CCOc1ccc(CNc2ccc(N3CCOCC3)c(C(=O)O)c2)cc1,3.5,-10.9,-7.0%,-0.1,-3.4,-56.4*
COc1cccc(CNC(=O)CCc2c(C)nc3c(c2C)c(=O)n(C)c(=O)n3C)c1,-0.6,-1.4,-0.3%,-0.3,10.9,2.6
COc1cc(CNC(=O)c2sc3ncccc3c2-n2cccc2)cc(OC)c1OC,10.5,-3.6,0.0%,-0.6,1.1,-16.8
c1ccc(-c2cnn3c(-c4ccccc4)c(-c4ccccc4)nc3n2)cc1,475.4*,-12.8,2.82µM*,173.5*,23.0,-48.4*
CCc1ccc(-n2nc(CO)c(C(=O)NCc3ccccn3)n2)cc1,-0.2,-2.5,4.3%,-1.2,1.2,-4.5
CC(=O)N(C[C@@H](C)C(=O)O)c1c(I)cc(I)c(N)c1I,.,.,1.1%[16.9 µM],.,.,.
COc1ccc(C(C)=O)cc1CSc1ccc(S(=O)(=O)N2CCCCC2)cn1,3.3,0.7,.,0.3,1.7,-43.7*
CCCc1cc(C(=O)Nc2cc(Br)ccc2O)no1,39.8*,-3.7,-0.8%,0.4,-4.8,-14.8
Cc1ccc(NC(=O)CCCn2c(=O)c3cccn3c3ccccc32)c(C)c1,-1.6,-0.4,0.8%,-0.1,20.3,-14.2
COc1ccc(NC(=O)c2cccc(N3CCCS3(=O)=O)c2)c(OC)c1,1.1,-1.6,-1.6%,-0.3,7.7,7.0
CS(=O)(=O)Nc1ccccc1C(=O)Nc1cc(Cl)cc(Cl)c1,19.7,-3.5,0.6%,4.1,-2.3,-23.5
CCCCn1c(CN2CCN(C(=O)OCC)CC2)nc2c1c(=O)n(C)c(=O)n2C,0.8,-1.3,-4.2%,0.8,-5.0,30.8
Cc1cccc(OCCCCCn2ccnc2)c1C,45.8*,-6.1,-1.0%,-0.7,3.2,2.5
COc1cccc(NS(=O)(=O)c2c(C(=O)N3CCCCCC3)c(C)n(C)c2C)c1,1.5,18.2,.,-1.1,32.9*,43.7
COc1ccc(C(=O)/C=C/c2ccc(N(C)C)cc2)c(OC)c1,295.2*,-4.5,8.5%,127.0*,8.3,4.0
NNC(=O)c1cc2sccc2s1,-0.6,-6.2,0.3%,1.1,-15.8,-35.9*
Cc1oc(-c2cccc(Cl)c2)nc1CN1CCC(C(=O)NCCCN2CC(C)CC(C)C2)CC1 (centres undefined),1.9,9.6,.,0.3,-2.9,7.5
CCN1C(=O)/C(=C/c2cn(C)nc2C)SC1=S,-0.7,-4.2,1.1%,-0.2,-3.4,-5.7
O=C(CN1C(=O)S/C(=C\c2cc(Cl)c(O)c(Cl)c2)C1=O)Nc1ccccc1,48.3*,-2.1,.,13.6,3.7,12.0
CC1(C)CC(=O)C2=C(C1)OC(/N=C/N1CCCC1)=C(C#N)C2c1ccccc1 (centres undefined),-0.8,-11.9,3.3%,-0.5,-17.8,-95.0*
O=C(c1cccc(Cl)c1)N1c2ncnn2C2(CCCCC2)[C@@H]2CCCC[C@@H]21,3.8,-0.6,-3.2%,-1.2,5.7,-7.4
COc1ccc(OCC(=O)Nc2ccc(-c3nc4cc(C)c(C)cc4o3)cc2)cc1,-0.3,0.7,-0.8%,1.9,1.0,-30.5*
COc1ccccc1NC(=O)c1cccs1,4.1,-6.8,-1.1%,0.3,-1.1,-9.1
SMILES,D1 agonist,D1 PAM,Epigenetic reg,TRHR agonist,TRHR enhancer,D1 antag
COc1ccc(NS(=O)(=O)c2ccc(-n3nnc4ccccc43)c([N+](=O)[O-])c2)cc1,35.8*,-10.5,-0.1%,1.7,-8.6,-2.7
COc1ccc(-c2[nH]c(-c3cccc(OC)c3)nc2SCC(=O)Nc2ccc3c(c2)OCO3)cc1,0.4,0.6,1.8%,-1.1,-3.4,-12.6
Cc1ccc(NC(=O)c2ccc(=O)n(Cc3ccccc3C)c2)c(C)c1,-0.6,-4.0,0.0%,0.0,-4.2,16.9
Cc1cc2c(s1)c1cnn(Cc3ccc(F)c(F)c3F)c(=O)c1n2C,1.3,10.0,.,-0.6,2.2,4.7
CN(C)CC/C=C1/c2ccccc2COc2ccccc21,8.6,-3.5,-1.3%,0.6,-3.1,-74.5*
CCCCCCCCCCCCCCCC(=O)OC(CC(=O)O)C[N+](C)(C)C (centres undefined),74.5*,-7.2,8.4%,0.1,-10.6,-33.7*
CC1=C(C(=O)Nc2ccccc2)C(c2cccnc2)n2nc(SCc3ccccc3Cl)nc2N1 (centres undefined),-0.8,-1.2,5.1%,1.0,-3.8,-35.2*
O=C(CCCn1c(=O)c2cccn2c2ccccc21)Nc1cccc(Cl)c1,-0.3,0.3,0.0%,-0.9,1.3,-32.1*
O=C(CSc1nnc(-c2cccnc2)n1-c1ccccc1)Nc1ccc2c(c1)OCO2,0.4,-4.0,-1.1%,-0.6,-3.5,-60.6*
O=C(NCCCN1CCN(c2ccccc2)CC1)c1nnc(Cc2c(F)cccc2Cl)o1,5.5,-5.5,7.3%,0.0,-1.3,-11.0
COc1ccc(-c2nc(CCNC(=O)c3ccccc3)cs2)cc1OC,0.3,-7.0,0.0%,15.6,3.2,5.5
CN(Cc1ccccc1F)C(=O)CN1CCN(S(=O)(=O)c2ccc3c(c2)OCCCO3)CC1,7.6,-6.3,.,-1.0,-2.4,-30.9*
COc1ccc(C(=O)COC(=O)CN2C(=O)C3C4C=CC(C5CC45)C3C2=O)cc1 (centres undefined),9.2,0.2,-0.6%,0.1,2.9,-32.7*
O=C1CCCN1c1ncc(S(=O)(=O)c2ccc([N+](=O)[O-])cc2)s1,12.6,-3.8,0.0%,-0.9,-5.0,-47.0*
Cc1cccc(S(=O)(=O)c2cn(C)c3cc(N4CCN(c5ccccc5)CC4)c(F)cc3c2=O)c1,3.5,-0.4,-3.5%,-0.5,31.7*,-0.6
Cc1ccc(NC(=O)CCCn2c(=O)c3cccn3c3ccccc32)c(Cl)c1,-0.9,-1.6,2.8%,-0.3,-4.3,9.2
COc1ccc(CNCc2ccncc2)c(OC)c1,6.4,4.3,.,0.8,-4.5,-9.9
CC1=C(C#N)C(NC(=O)c2ccccc2)(C(F)(F)F)C(=O)N1 (centres undefined),0.1,-0.8,-1.0%,0.3,0.5,0.1
COc1ccc2ccccc2c1-c1sc(Nc2ccccc2)n[n+]1-c1ccc(F)cc1,36.9*,-8.7,.,5.8,-8.3,-39.6*
